Compounds with a hit are over-represented: about 7.9% of the library has one in this group of screens.
M1 ag: M1 muscarinic receptor agonists, primary screen, CHO-M1 cells, Fluo-4 calcium, agonist mode; Muscarinic acetylcholine receptor M1; Fluo-4 calcium fluorescence; hits give high values; B-score at 10 µM; 64,000 tested, 3% active; AID 626, 2007;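 active means fluorescence rise, raw or as B-score row- and column-corrected plate score, outside the 99.7% band of its plate's samples, either direction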
Cav32 inh: Cav3.2 calcium influx blockers – cell-based, Fluo-4 calcium fluorescence, FDSS, MLSMR library, primary screen. Cav3.2-expressing cells; hits give low values. AID 449739, 2010. 100,000 tested, 4% active. Voltage-dependent T-type calcium channel subunit alpha-1H (Homo sapiens), O95180. B-score at 10 µM;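 active means single-dose well whose peak fluorescence ratio is a statistical outlier from its plate by either plate-standardised score or position-corrected B-score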
PLAP act: PLAP enzyme activators, biochemical, luminescence, HTS; Alkaline phosphatase, placental type (Homo sapiens), P05187; purified PLAP enzyme, luminescent substrate read-out; hits give high values; activation fold at 20 µM; 96,000 tested, 1.2% active; in the data active means activation fold above about 2
M1 antagonist: antagonists of rat M1 muscarinic receptor | Muscarinic acetylcholine receptor M1 (Rattus norvegicus), P08482 | CHO-M1 cells, Fluo-4 calcium, ACh EC80 antagonist mode; hits give low values | B-score at 10 µM | 64,000 tested, 3.4% active;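 active means calcium fluorescence response, raw or row-and-column corrected B-score, differing from the plate sample mean either way at a set confidence level, mostly lower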
HER2 expr 66K: inhibitors of Her2 protein expression, primary screen, SKBR-3 cells, AlphaScreen, 66K library; Receptor tyrosine-protein kinase erbB-2 (Homo sapiens), P04626; SKBR-3 HER2 protein level, 18-24 h; hits give low values; HER2 level % of control, % at 10 µM; 65,000 tested, 0.69% active;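 active means HER2 level under 5% of the carrier-only control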;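 further: lower value means stronger loss of Her2 protein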
Of the large screens only hits and unclear results are named; the others gave an inactive call.

COc1ccc(C(c2nnnn2C2CCCCC2)N2CCN(c3ccc(OC)cc3)CC2)cc1 (stereo not given)	Cav32 inh -6.4
Oc1ccc(CN2CCc3ccccc3C2)c2cccnc12	PLAP act 2.1 (no result: M1 ag, M1 antagonist, HER2 expr 66K)
COc1ccc(OCc2nnc3n2N=C(c2ccc(C)cc2)CS3)cc1	none
CCN(CC(=O)Nc1cccc(OC)c1)C(=O)c1ccc(C)s1	none (no result: M1 ag, M1 antagonist, HER2 expr 66K)
Cc1ccc(C)c(Cn2c(CN(C)Cc3ccccc3)nc3c2c(=O)n(C)c(=O)n3C)c1	none
CC1CC(C)(C)Nc2ccc(OC(=O)c3ccco3)cc21 (stereo not given)	HER2 expr 66K -31.2
CCCOc1cccc(-c2cc(C(=O)NNC(=S)NCC)c3ccccc3n2)c1	PLAP act 2.2 (no result: M1 ag, Cav32 inh, M1 antagonist, HER2 expr 66K)
CC(C)CCNC(=O)[C@H](CSCc1ccccc1)N1Cc2ccccc2C1=O	Cav32 inh -3.8 (no result: M1 ag, PLAP act, M1 antagonist, HER2 expr 66K)
COCCNC(=O)c1ccc(CN2CCOCC2)cc1	none (no result: M1 ag, PLAP act, M1 antagonist, HER2 expr 66K)
COc1ccc(/C=C/C(=O)c2sc(-c3ccccc3)nc2C)cc1	none (no result: M1 ag, M1 antagonist, HER2 expr 66K)
Cc1ccc2nsnc2c1S(=O)(=O)N(Cc1cc2cccc(C)c2[nH]c1=O)CC1CCCO1 (stereo not given)	M1 ag 13, M1 antagonist -3.2
CC(C)NC(=O)Cc1ccc(Br)cc1	none (no result: M1 ag, M1 antagonist, HER2 expr 66K)
Cc1c(N2C(=O)c3ccc(Br)cc3C2=O)c(=O)n(-c2ccccc2)n1C	Cav32 inh -4.4 (no result: M1 ag, M1 antagonist, HER2 expr 66K)
CCCCS(=O)(=O)NC1=NCN(C2CCN(Cc3ccccc3)CC2)CN1	none (no result: Cav32 inh, PLAP act)
Cn1cnnc1SCC(=O)Nc1ccc2nc(SCc3ccccc3F)sc2c1	PLAP act 2 (no result: M1 ag, M1 antagonist, HER2 expr 66K)
CCc1nnc(NC(=O)C(C)Sc2ccccc2)s1 (stereo not given)	none
O=C(NCCNS(=O)(=O)c1ccccc1Cl)c1cc(OCC(F)(F)F)ccc1OCC(F)(F)F	none (no result: M1 ag, M1 antagonist, HER2 expr 66K)
Brc1ccc2c(c1)c1nc3ccccc3nc1n2CCN1CCOCC1	none (no result: Cav32 inh, PLAP act)
CCOC(=O)c1cnn(-c2sc(C(=O)OCC)c(C)c2C(=O)OCC)c1N	M1 ag -3.4, Cav32 inh -3.3 (no result: PLAP act)
C#CCOC(=O)c1ccccc1C(=O)n1nnc2ccccc21	M1 ag -2.3
COc1ccccc1CN1[C@@H](CC(=O)O)c2cc(F)ccc2S1(=O)=O	none (no result: M1 ag, PLAP act, M1 antagonist, HER2 expr 66K)
Cc1ccc(C(c2nnnn2CCc2ccccc2)N2CCC(C)CC2)cc1 (stereo not given)	Cav32 inh -7.4 (no result: M1 ag, PLAP act, M1 antagonist, HER2 expr 66K)
CCOc1ccc(S(=O)(=O)Nc2cccc(Cl)c2)cc1	Cav32 inh -3.7 (no result: PLAP act)
O=C(/C=C/c1cccc([N+](=O)[O-])c1)NCCSc1ccccc1	Cav32 inh -3.7 (no result: M1 ag, M1 antagonist, HER2 expr 66K)
O=C(NCCCCc1ccccc1)C1CC(c2ccccc2C(F)(F)F)=NO1 (stereo not given)	none (no result: M1 ag, PLAP act, M1 antagonist, HER2 expr 66K)
COc1ccc(C2c3c(ccc4ccccc34)Oc3ncn4nc(CO/N=C/c5ccccc5)nc4c32)cc1 (stereo not given)	Cav32 inh -4.6 (no result: M1 ag, M1 antagonist, HER2 expr 66K)
CCCc1cc(C(=O)NNC(=S)NC(C)c2ccccc2)cs1 (stereo not given)	none (no result: M1 ag, M1 antagonist, HER2 expr 66K)
COc1ccc(S(=O)(=O)NCc2ccccn2)c(Cl)c1Cl	PLAP act 2.1 (no result: Cav32 inh)
O=C(Nc1nc2ccccc2[nH]1)c1ccccc1	none (no result: M1 ag, M1 antagonist, HER2 expr 66K)
CC(=O)Cc1nsc(NC(=O)c2cc(-c3ccccc3Cl)oc2C)n1	none (no result: Cav32 inh)
CC(C)c1ccccc1-n1c(SCC(=O)N2CCN(c3ccccc3)CC2)nnc1-c1cccnc1	Cav32 inh -4.4 (no result: M1 ag, M1 antagonist, HER2 expr 66K)
Cn1c(C(=O)NCCc2c[nH]c3ccccc23)cc2sccc21	Cav32 inh -5.3
N=C(N)SCc1nc2ccccc2c(=O)n1-c1ccccc1Cl	none (no result: M1 ag, M1 antagonist, HER2 expr 66K)
CC(C)(C)C(=O)NC(=S)Nc1ccccc1C(=O)Nc1ccccc1	none (no result: M1 ag, M1 antagonist, HER2 expr 66K)
c1cc(N2CCCC2)ccc1C(c1nnnn1C1CCCCC1)N1CCOCC1 (stereo not given)	none
Clc1ccc(-c2nc(Cc3ccccc3)no2)cc1	none (no result: M1 ag, M1 antagonist, HER2 expr 66K)
O=c1cc(CSc2nnnn2-c2ccccc2)nc2scc(-c3ccccc3)n12	none
Cn1cc(/C=N/n2cnc3scc(-c4ccccc4)c3c2=O)c2ccccc21	Cav32 inh -4
CC(NC(=O)C12CC3CC(CC(C3)C1)C2)c1ccc2c(c1)OCCO2 (stereo not given)	Cav32 inh 3.5 (no result: M1 ag, M1 antagonist, HER2 expr 66K)
Cc1nc(CS(=O)(=O)c2ccc(Cl)cc2)cc(Sc2ccc(Cl)cc2)n1	Cav32 inh -5.3 (no result: M1 ag, M1 antagonist, HER2 expr 66K)
COc1cccc(NC(=O)C(=O)N/N=C/c2cc(C)n(-c3ccc(Cl)c(Cl)c3)c2C)c1	Cav32 inh -5.55 (no result: M1 ag, M1 antagonist, HER2 expr 66K)
COc1ccc(S(=O)(=O)N(CCCN2CCCC2=O)Cc2cc3cc(C)c(C)cc3[nH]c2=O)cc1	none (no result: Cav32 inh)
O=C(Nc1ccccc1C(=O)N/N=C/c1ccc(F)cc1)c1ccccc1Br	none (no result: M1 ag, M1 antagonist, HER2 expr 66K)
N#CC1=C(N)NC(SCC(=O)Nc2ccc(Br)cc2)=C(C#N)C12CCCCC2	Cav32 inh -6.5 (no result: M1 ag, M1 antagonist, HER2 expr 66K)
CC(CN(C)Cc1ccccc1)OC(=O)c1cccs1 (stereo not given)	none (no result: PLAP act)
O=C(NCc1ccccc1C(F)(F)F)C1CC(c2ccccc2[N+](=O)[O-])=NO1 (stereo not given)	none (no result: M1 ag, M1 antagonist, HER2 expr 66K)
CCN(CC)S(=O)(=O)c1ccc(C)c(NC(=O)COC(=O)c2ccc(C)c(S(=O)(=O)N3CCOCC3)c2)c1	Cav32 inh -4.16 (no result: M1 ag, M1 antagonist, HER2 expr 66K)
Nc1c(C(=O)NCc2ccco2)c2nc3ccccc3nc2n1CCc1ccc(F)cc1	PLAP act 2 (no result: M1 ag, Cav32 inh, M1 antagonist, HER2 expr 66K)
Cc1onc(-c2ccccc2Cl)c1C(=O)OCC(=O)Nc1ccc2c(c1)OCO2	Cav32 inh -6.3
COC(=O)CSc1nnc2n(C3CCCCC3)c(=O)c3c4c(sc3n12)CCCC4	Cav32 inh -3.86
CSc1cccc(NC(=O)C2CCCN(S(=O)(=O)c3ccc(F)cc3)C2)c1 (stereo not given)	Cav32 inh -6.3
CCCC1C2CN(C(C)C)CC=C2C(C#N)=C(N)C1(C#N)C#N (stereo not given)	M1 ag 8.3 (no result: Cav32 inh)
COc1cccc(-c2csc(N3CCN(C(=S)Nc4ccccc4Cl)CC3)n2)c1	Cav32 inh -4.1 (no result: M1 ag, M1 antagonist, HER2 expr 66K)
CC1(C)CC(=O)C2=C(C1)NC(SCC(=O)Nc1ccccc1)=C(C#N)C21CCCCC1	none
Cc1ccc2cc(CN(CC3CCCO3)S(=O)(=O)c3c(C)ccc4nsnc34)c(=O)[nH]c2c1 (stereo not given)	none
O=C(O)C1CC(O)CN1C(=O)c1ccco1 (stereo not given)	none (no result: M1 ag, M1 antagonist, HER2 expr 66K)
Cc1ccc(SCCNC(=S)Nc2cc(C)ccc2C)cc1	Cav32 inh -4.1 (no result: M1 ag, M1 antagonist, HER2 expr 66K)
CN(C)S(=O)(=O)c1cccc(C(=O)N(Cc2ccc(F)cc2)Cc2ccco2)c1	Cav32 inh -4.5
COc1ccc(NC(=O)CN2CCN(S(=O)(=O)c3ccc(Cl)cc3)CC2)cc1	none
CCCn1cnc2cc(NCc3cccc(OC)c3O)ccc21	PLAP act 2.7
